# From the supplement of paper PMC7530171
# “And” between values parts separate entries of the source, which are not always exact repeats. Equal entries are not always repeated. Structures can show the parent of a compound that is named as a salt. ± gives the standard deviation.
# System: THP-1
# Test: THP-1 cell loss relative to DMSO control; higher = more host cell loss (toxicity); extreme values may be limits of the assay
# Conditions: 10 µM; 4 days; infection: M. tuberculosis H37Rv
# Experimental: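 OICR kinase inhibitor library screened in duplicate at 10 uM against M. tuberculosis-infected THP-1 macrophages, 4 days at 37 C. THP-1 cell loss (cytotoxicity or loss of adherence) was quantified from Hoechst-stained nuclei counts by high-content imaging and normalised to the 1% DMSO control; 100 = complete loss of host cells.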
row,Structure (SMILES),THP-1 cell loss
1,NC(=O)Nc1sc(-c2ccc(F)cc2)cc1C(N)=O,76.1 ± 3%
2,CC(C)(C)c1cnc(CSc2cnc(NC(=O)C3CCNCC3)s2)o1,100%
3,Cc1[nH]c(/C=C2\C(=O)Nc3ccccc32)c(C)c1CCC(=O)O,5 ± 7.1%
4,C=CC(=O)Nc1cc2c(Nc3ccc(F)c(Cl)c3)ncnc2cc1C#CC(C)(C)N1CCN(C)CC1,100%
5,O=C1NCCCc2c1oc1ccc(O)cc21,6.23 ± 8.8%
6,CCCS(=O)(=O)Nc1ccc(F)c(C(=O)c2c[nH]c3ncc(Cl)cc23)c1F,11.5 ± 14%
7,O=C1Nc2ccc(I)cc2/C1=C/c1cc(Br)c(O)c(Br)c1,20.5 ± 16%
8,CN(C)S(=O)(=O)c1ccc2c(c1)/C(=C/c1cc3c([nH]1)CCCC3)C(=O)N2,7.5 ± 1.4%
9,Cc1nc(Nc2ncc(C(=O)Nc3c(C)cccc3Cl)s2)cc(N2CCN(CCO)CC2)n1 [Dasatinib],34.7 ± 4.4%
10,O=c1cc(N2CCOCC2)oc2c1ccc1ccccc12,24.4 ± 6.4%
11,CN(c1ccccc1CNc1nc(Nc2ccc3c(c2)CC(=O)N3)ncc1C(F)(F)F)S(C)(=O)=O,100%
12,C=CC(=O)Nc1cc2c(Nc3ccc(F)c(Cl)c3)ncnc2cc1OCCCN1CCOCC1,100%
13,CC#CC(=O)Nc1cc2c(Nc3ccc(F)c(Cl)c3)ncnc2cn1,89.9 ± 14%
14,Cc1ccc(C(=O)Nc2cccc(C(F)(F)F)c2)cc1-c1ccc2nc(NCCN3CCOCC3)ncc2c1,100%
15,CCCCCCCC(=O)OCCOC(=O)CCCCCCC [Dioctanoylglycol],4.61 ± 6.5%
16,Nc1ccc(C(=O)Nc2cccc(-c3nc(N4CCOCC4)c4oc5ncccc5c4n3)c2)cn1,43 ± 2.2%
17,CCc1cc(Nc2nccc(-c3c(-c4ccc(OC)c(C(=O)Nc5c(F)cccc5F)c4)nc4ccccn34)n2)c(OC)cc1N1CCC(N2CCN(S(C)(=O)=O)CC2)CC1,10.9 ± 13%
18,Nc1nc(OCC2CCCCC2)c2[nH]cnc2n1,3.9 ± 5.5%
19,CC(C)N(CCC(=O)c1ccc2ccccc2c1)Cc1ccccc1,3.99 ± 5.6%
20,C[C@@H](Oc1cc(-n2cnc3ccc(CN4CCN(C)CC4)cc32)sc1C(N)=O)c1ccccc1C(F)(F)F,23.7 ± 4.8%

row,Structure (SMILES),THP-1 cell loss
1,Cc1[nH]c(/C=C2\C(=O)Nc3ccc(S(=O)(=O)N(C)c4cccc(Cl)c4)cc32)c(C)c1C(=O)N1CCN(C)CC1,65.8 ± 13%
2,COc1cc(OC)c(C=C2C(=O)Nc3ccccc32)c(OC)c1,45.3 ± 6.7%
3,Nc1nc(Nc2ccc(S(N)(=O)=O)cc2)nn1C(=O)c1c(F)cccc1F,100%
4,N#Cc1c(NC(=O)c2cccc3ccccc23)sc2c1CCCC2,60.6 ± 15%
5,COc1cc2ncnc(Nc3ccc(O)c(Br)c3)c2cc1OC,15.2 ± 1.4%
6,COc1ccc(S(=O)(=O)N(C(C)=O)c2ccccc2/C=C/c2cc[n+]([O-])cc2)cc1,51.3 ± 4.4%
7,Cn1cc(-c2ccc3nnc(C(F)(F)c4ccc5ncccc5c4)n3n2)cn1,13.4 ± 19%
8,CN1CCN(c2ccc3nc(-c4c(N)c5c(F)cccc5[nH]c4=O)[nH]c3c2)CC1 [Dovitinib],100%
9,CC(C)(C)n1nc(-c2cccc3ccccc23)c2c(N)ncnc21 [1-Naphthyl PP1],13.6 ± 19%
10,Cn1cc(-c2ccc3nnc(Sc4ccc5ncccc5c4)n3n2)cn1,10.4 ± 3.7%
11,Nc1ccc(-c2cccc3c(=O)cc(N4CCOCC4)oc23)cc1,39.6 ± 3.5%
12,N#CC[C@H](C1CCCC1)n1cc(-c2ncnc3[nH]ccc23)cn1,26.3 ± 7.9%
13,Cc1cc(N2CCOCC2)cc2[nH]c(-c3c(NC[C@@H](O)c4cccc(Cl)c4)cc[nH]c3=O)nc12,21.7 ± 10%
14,Nc1ncnc2n[nH]c(Nc3ccc(F)cc3)c12,24% and 11%
15,Oc1ccc(Nc2nc(-c3ccc(Cl)cc3)cs2)cc1,100%
16,O=C(Nc1cc(Cl)cc2c1[nH]c1cnccc12)c1cccnc1 [PS1145 dihydrochloride],48.1 ± 24%
17,COc1nccc(-c2c(-c3ccc(F)cc3)ncn2C2CCC(O)CC2)n1 (stereo not given),1.08 ± 1.5%
18,Cc1cc(Nc2nc(N[C@@H](C)c3ncc(F)cn3)ncc2Cl)[nH]n1,4.08 ± 4.6%
19,Cc1cc(Nc2nc(N[C@@H](C)c3ccc(F)cc3)c(C#N)cc2F)n[nH]1,39 ± 9.1%
20,Oc1cc(-c2nc(-c3ccccc3)[nH]c2-c2ccncc2)ccc1Cl,100%
